# Test results as given in PubChem BioAssay (NCATS).
# “And” between values parts separate entries of the source, which are not always exact repeats. Identical values can stand only once. Results filed as inconclusive are left out. Where a call stands in place of a potency, no number is given. Some compounds were tested as several samples or in several runs, with calls that do not always agree. The source made the active and inactive calls. Unless noted, calls follow the shape of the dose curve; as a rule, active = well fitted curve in the direction sought with a large enough effect; inconclusive = small, poorly fitted or top-dose-only effect, or another doubt; inactive = no such curve, though single readings can be large; an effect the other way counts as inactive or inconclusive.
# How the values were obtained:
# [1] = biological target: Guanine nucleotide-binding protein G(i) subunit alpha-1 (Homo sapiens) (UniProt P63096); assay: qHTS Assay for Inhibitors of RGS12 GoLoco Motif Activity (Green Fluorophore) (AID 879); also: potency is read from the fitted curve at half-maximal effect
# How it was run: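 Fluorescence polarization assay: 50 nM Gαi1 with 10 nM FITC-labeled RGS12 GoLoco peptide in 10 mM Tris pH 7.5, 150 mM NaCl, 0.1 mM GDP, 0.05% NP40, 10 min at room temperature with compound.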
# [2] = qHTS Assay for Identification of Small Molecule Antagonists for NFkB Signaling Pathway (AID 895; active = well fitted inhibition curve with a large enough effect in the signal ratio, with a control signal flat, not every such curve was filed as active; the % refers to the signal ratio; also: potency is read from the fitted curve at half-maximal effect)
# How it was run: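 ME-180 NFkB-bla cells (beta-lactamase under NFkB response element), plated overnight, treated with compound then 10 pM TNF alpha (about EC50) for 5 hrs at 37 C. LiveBLAzer FRET read at 460/530 nm emission, 405 nm excitation.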
# [3] = Confirmation and Secondary Assay for Modulators of Hemoglobin Beta Chain Splicing at IVS2 654 locus (AID 910);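 also: HeLa cells stably carrying EGFP split by mutant beta-globin IVS2-654 intron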
# How it was run: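 HeLa cells stably expressing EGFP interrupted by β-globin IVS2-654 intron, seeded overnight in Opti-MEM/2% FCS, then treated 2 days at 37 °C. Restored splicing read as total peak GFP intensity per well by laser scanning cytometry (488 nm excitation, 500–520 nm emission); 500 nM antisense PNA as control.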
# [4] = qHTS Assay for Identification of Small Molecule Agonists for Thrombopoietin (TPO) Signaling Pathway (AID 917); also: potency is read from the fitted curve at half-maximal effect
# How it was run: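 IL-3-dependent murine pro-B Ba/F3 cells, stably transfected with human TPO receptor and GpIIb-promoter luciferase, are incubated 24 hrs at 37 C with test compound and 26 pM TPO; luciferase signal is read after 10 min at room temperature.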
# [5] = Confirmation and Secondary Assay for Modulators of Hemoglobin Beta Chain Splicing at IVS2 705 locus (AID 930);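 also: HeLa cells stably expressing the EGFP-705 splicing reporter; GFP fluorescence per well restored by corrected splicing of the IVS2-705 intron in EGFP; series mostly up to about 46 µM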
# How it was run: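 Assay measures total GFP intensity per well in HeLa EGFP-705 cells after 2 days with compound; mis-splicing normally truncates EGFP, so fluorescence indicates corrected splicing.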
# [6] = biological target: Pyruvate kinase (Leishmania mexicana) (UniProt Q27686); assay: qHTS Validation Assay for Inhibitors of Leishmania Mexicana Pyruvate Kinase (AID 945); also: potency is read from the fitted curve at half-maximal effect
# How it was run: (§1)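 Pyruvate kinase activity of E451W LmPYK (0.2 nM) was followed as ATP output after 1 h at room temperature with 0.5 mM PEP and 0.1 mM ADP, detected by PKLight luminescence.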
# [7] = biological target: Muscarinic acetylcholine receptor M1 (Rattus norvegicus) (UniProt P08482); assay: qHTS Assay for Antagonists of Acetylcholine Muscarinic M1 Receptor: Measurement of IP-One Response (AID 944); also: nearly all actives have a fitted effect of over 75% in size; also: potency is read from the fitted curve at half-maximal effect
# How it was run: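 CHO cells expressing rat M1 receptor, recovered overnight, were pre-incubated 10 min with compound, then stimulated 30 min with carbachol at EC80 (200 nM) in LiCl-containing buffer, pH 7.4. IP1 accumulation was read by HTRF (620/665 nm).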
# [8] = MultiTox-Fluor Cytotoxicity Assay - LYMP1-001 - Dead Cells (AID 946); also: potency is read from the fitted curve at half-maximal effect
# How it was run: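 AC50 from Hill fit of concentration-response; data normalized to DMSO (basal) and 15 uM tetraoctylammonium bromide (100%). LYMP1-001 lymphoblastoid cells, 2500/well, 16 hr compound at 37 C; dead-cell protease fluorescence, Ex/Em 485/520.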
# [9] = biological target: Pyruvate kinase PKM (Homo sapiens) (UniProt P14618); assay: qHTS Assay for Activators of Human Muscle Pyruvate Kinase (AID 954; active = well fitted curve in the direction sought with a large enough effect, not every such curve was filed as active)
# How it was run: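 Luminescence from a luciferase ATP-detection/stop reagent reported PKM2 activity. Reactions contained 0.1 nM purified human enzyme, 0.5 mM PEP, 0.1 mM ADP and 7 mM MgCl2 at pH 7.2, run 1 h at RT.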
# [10] = MultiTox-Fluor Cytotoxicity Assay - LYMP1-001 - Live Cells (AID 947)
# [11] = MultiTox-Fluor Cytotoxicity Assay - LYMP1-002 - Live Cells (AID 955)
# How it was run: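 Human lymphoblastoid LYMP1-002 cells, 2500/well in complete medium, rested 5 hr at 37 C, then exposed to compounds for 16 hr at 37 C. Live-cell protease cleavage of GF-AFC read by fluorescence (Ex/Em 405/510) after 60 min at room temperature; AC50 from Hill fits.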
# [12] = biological target: Cytochrome P450 2D6 (Homo sapiens) (UniProt P10635); assay: qHTS Assay for Inhibitors and Substrates of Cytochrome P450 2D6 (AID 891); also: nearly all actives have a fitted effect of over 60% in size; also: potency is read from the fitted curve at half-maximal effect
# How it was run: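 Human CYP2D6 (5 nM) with 30 uM Luciferin-ME EGE (at Km) in 100 mM KPO4, compound preincubated 10 min, then NADPH regeneration system for 60 min at room temperature. Luciferin read by luminescence; normalized to 1.43 uM quinidine.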
# [13] = biological target: Cytochrome P450 3A4 (Homo sapiens) (UniProt P08684); assay: qHTS Assay for Activators of Cytochrome P450 3A4 (AID 885); also: nearly all actives have a fitted effect of over 65% in size
# How it was run: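 20nM CYP3A4 + 25uM Luciferin-PPXE (=KM), 200mM KPO4; cpd 10 min RT; NADPH regen, 60 min RT; stop w/ detection buffer, 20 min; luminescence. Normalized to 57 uM ketoconazole.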
# [14] = biological target: Muscarinic acetylcholine receptor M1 (Rattus norvegicus) (UniProt P08482); assay: qHTS Assay for Antagonists of Acetylcholine Muscarinic M1 Receptor: Kinetic Measurement of Intracellular Calcium Response (AID 943); also: nearly all actives have a fitted effect of over 75% in size; also: potency is read from the fitted curve at half-maximal effect
# How it was run: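 CHO cells stably expressing rat M1 were loaded with no-wash Fluo-4 dye for 1 h at 37C, pre-incubated 10 min with compound, then challenged with EC80 carbachol (100 nM final); kinetic calcium read 4 min, peak/basal ratio.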
# [15] = biological target: Pyruvate kinase PKM (Homo sapiens) (UniProt P14618); assay: qHTS Assay for Inhibitors of Human Muscle Pyruvate Kinase (AID 958); conditions: purified human PKM enzyme activity
# How it was run: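 PKM2, human, >95% pure, 0.1 nM; PEP 0.5 mM (Km), ADP 0.1 mM; 50 mM imidazole pH 7.2, 50 mM KCl, 0.01% Tween 20, 0.05% BSA; 1 h RT; luciferase luminescence readout.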
# [16] = biological target: Pyruvate kinase (Leishmania mexicana) (UniProt Q27686); assay: qHTS Validation Assay for Activators of Leishmania Mexicana Pyruvate Kinase (AID 959)
# How it was run: as §1
# [17] = qHTS Assay for Identification of Small Molecule Antagonists for Thrombopoietin (TPO) Signaling Pathway (AID 918); conditions: TPO-dependent cell signaling reporter, antagonist mode; also: potency is read from the fitted curve at half-maximal effect; nearly all actives have a fitted effect of over 60% in size
# How it was run: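 Murine Ba/F3 cells stably expressing human TPO receptor and a Glycoprotein IIb promoter–luciferase reporter were IL-3-starved overnight, treated with compounds plus TPO (26 pM final, its EC50) for 24 hrs at 37 C, then read by luminescence.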
# Chain of Cytochrome P450 2D6 (Homo sapiens) (P10635 whole entry, looked up): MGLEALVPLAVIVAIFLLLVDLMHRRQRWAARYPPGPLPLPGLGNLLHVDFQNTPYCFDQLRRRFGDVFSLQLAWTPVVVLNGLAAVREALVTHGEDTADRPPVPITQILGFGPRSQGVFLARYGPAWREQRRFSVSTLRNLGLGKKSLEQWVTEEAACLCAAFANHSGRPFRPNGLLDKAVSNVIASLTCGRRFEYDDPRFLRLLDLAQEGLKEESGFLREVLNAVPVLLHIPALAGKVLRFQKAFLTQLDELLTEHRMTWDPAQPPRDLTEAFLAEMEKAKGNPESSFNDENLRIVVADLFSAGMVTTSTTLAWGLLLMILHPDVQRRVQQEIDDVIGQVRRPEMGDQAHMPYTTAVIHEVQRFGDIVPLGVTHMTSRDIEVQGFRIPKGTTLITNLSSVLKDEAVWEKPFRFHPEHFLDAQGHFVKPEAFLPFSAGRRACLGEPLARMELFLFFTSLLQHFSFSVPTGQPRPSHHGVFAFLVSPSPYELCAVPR
# Chain of Cytochrome P450 3A4 (Homo sapiens) (P08684 whole entry, looked up): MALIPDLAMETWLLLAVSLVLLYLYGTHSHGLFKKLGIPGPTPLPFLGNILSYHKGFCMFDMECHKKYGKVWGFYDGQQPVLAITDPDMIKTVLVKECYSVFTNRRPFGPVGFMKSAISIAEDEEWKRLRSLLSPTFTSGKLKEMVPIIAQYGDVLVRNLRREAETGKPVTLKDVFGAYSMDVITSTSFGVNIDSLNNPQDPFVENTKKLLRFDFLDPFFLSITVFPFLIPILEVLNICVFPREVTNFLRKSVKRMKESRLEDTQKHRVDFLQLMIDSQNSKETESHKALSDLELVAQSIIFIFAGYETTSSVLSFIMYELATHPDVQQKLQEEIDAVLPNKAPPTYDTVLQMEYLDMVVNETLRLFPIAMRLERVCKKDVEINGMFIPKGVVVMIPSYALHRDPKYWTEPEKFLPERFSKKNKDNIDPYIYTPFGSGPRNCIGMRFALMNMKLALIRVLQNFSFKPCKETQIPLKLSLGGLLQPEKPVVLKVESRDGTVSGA
# Chain of Pyruvate kinase (Leishmania mexicana) (Q27686 2-499 E452W): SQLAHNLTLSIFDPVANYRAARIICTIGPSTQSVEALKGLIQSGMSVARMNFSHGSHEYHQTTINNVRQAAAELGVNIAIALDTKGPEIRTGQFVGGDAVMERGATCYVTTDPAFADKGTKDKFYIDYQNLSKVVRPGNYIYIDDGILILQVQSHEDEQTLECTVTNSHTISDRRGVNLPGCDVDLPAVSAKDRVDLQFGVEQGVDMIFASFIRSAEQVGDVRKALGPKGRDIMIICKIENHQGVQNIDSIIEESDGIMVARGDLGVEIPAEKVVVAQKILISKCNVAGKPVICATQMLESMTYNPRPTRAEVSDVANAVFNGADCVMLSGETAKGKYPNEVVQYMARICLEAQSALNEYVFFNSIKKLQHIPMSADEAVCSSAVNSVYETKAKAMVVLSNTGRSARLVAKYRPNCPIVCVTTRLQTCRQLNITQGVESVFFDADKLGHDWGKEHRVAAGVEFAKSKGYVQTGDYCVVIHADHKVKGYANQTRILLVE
# Chain of Pyruvate kinase PKM (Homo sapiens) (P14618 whole entry, looked up): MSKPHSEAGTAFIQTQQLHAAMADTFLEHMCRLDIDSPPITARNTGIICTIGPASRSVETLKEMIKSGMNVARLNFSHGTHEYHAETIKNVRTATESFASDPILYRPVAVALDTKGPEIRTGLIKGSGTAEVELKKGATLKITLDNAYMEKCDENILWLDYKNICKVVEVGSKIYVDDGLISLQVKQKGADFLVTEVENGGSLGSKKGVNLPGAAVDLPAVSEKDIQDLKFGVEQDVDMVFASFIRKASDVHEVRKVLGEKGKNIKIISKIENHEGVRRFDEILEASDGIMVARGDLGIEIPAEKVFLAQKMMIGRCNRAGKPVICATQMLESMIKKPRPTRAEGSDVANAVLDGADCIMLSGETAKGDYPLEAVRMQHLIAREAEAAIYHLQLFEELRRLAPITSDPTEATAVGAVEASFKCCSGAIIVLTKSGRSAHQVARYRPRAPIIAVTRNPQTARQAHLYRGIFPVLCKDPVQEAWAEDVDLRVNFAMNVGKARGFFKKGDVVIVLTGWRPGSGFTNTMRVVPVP
# Chain of Guanine nucleotide-binding protein G(i) subunit alpha-1 (Homo sapiens) (P63096 whole entry, looked up): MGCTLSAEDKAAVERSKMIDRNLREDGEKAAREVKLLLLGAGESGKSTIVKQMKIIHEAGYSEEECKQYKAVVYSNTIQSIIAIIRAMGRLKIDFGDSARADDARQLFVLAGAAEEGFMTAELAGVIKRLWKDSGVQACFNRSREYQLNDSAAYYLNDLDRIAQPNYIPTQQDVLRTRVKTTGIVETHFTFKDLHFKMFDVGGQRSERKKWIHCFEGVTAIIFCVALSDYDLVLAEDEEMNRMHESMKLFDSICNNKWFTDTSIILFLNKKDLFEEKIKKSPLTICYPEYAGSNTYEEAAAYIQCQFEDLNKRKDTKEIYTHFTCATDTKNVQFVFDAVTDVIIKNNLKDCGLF
# Chain of Muscarinic acetylcholine receptor M1 (Rattus norvegicus) (P08482 whole entry, looked up): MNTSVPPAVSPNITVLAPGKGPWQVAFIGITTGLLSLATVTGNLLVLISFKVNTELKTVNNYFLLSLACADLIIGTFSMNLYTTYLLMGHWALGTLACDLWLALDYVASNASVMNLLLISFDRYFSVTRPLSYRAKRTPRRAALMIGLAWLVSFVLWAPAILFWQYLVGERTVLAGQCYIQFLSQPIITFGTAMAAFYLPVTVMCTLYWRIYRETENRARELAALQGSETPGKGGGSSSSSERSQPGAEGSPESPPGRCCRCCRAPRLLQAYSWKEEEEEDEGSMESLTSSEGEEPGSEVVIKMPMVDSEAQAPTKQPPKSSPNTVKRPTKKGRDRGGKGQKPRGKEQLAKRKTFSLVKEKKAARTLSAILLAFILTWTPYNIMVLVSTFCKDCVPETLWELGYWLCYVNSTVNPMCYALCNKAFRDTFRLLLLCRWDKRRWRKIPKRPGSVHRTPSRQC
compound,measurement,setting,value
CN(C)c1nc(N(C)C)nc(N(C)C)n1,Potency,[1],inactive
same,Potency,[2],inactive
same,Potency,[3],inactive
same,Potency,[4],inactive
same,outcome,[5],inactive
same,Potency,[6],inactive
COc1cc2c(c(OC)c1OC)-c1ccc(OC)c(=O)cc1[C@@H](NC(C)=O)CC2,Potency,[1],inactive
same,Potency,[2],inactive
same,Potency,[7],inactive
same,Potency,[6],inactive
same,Potency,[8],63.1 nM (active) and 100 nM (active)
same,outcome,[9],inactive
NC(=O)NO,Potency,[1],inactive
same,Potency,[3],inactive
same,Potency,[4],inactive
same,outcome,[5],inactive
same,Potency,[6],inactive
Clc1ccc(C(c2ccccc2Cl)C(Cl)Cl)cc1 (centres undefined),Potency,[1],inactive
same,Potency,[3],inactive
same,Potency,[4],inactive
same,outcome,[5],inactive
same,Potency,[6],inactive
same,Potency,[8],inactive
same,outcome,[10],inactive
same,outcome,[11],inactive
CN1CCN(CCCN2c3ccccc3Sc3ccc(Cl)cc32)CC1,Potency,[1],inactive
same,Potency,[12],398 nM (active) and 794 nM (active)
same,Potency,[3],inactive
same,outcome,[5],inactive
same,Potency,[6],inactive
same,outcome,[9],inactive
Cn1ccc2cc3c(cc21)CCN3C(=O)Nc1cccnc1,Potency,[1],inactive
same,Potency,[13],inactive
same,Potency,[4],1 µM (active)
same,Potency,[14],inactive
same,Potency,[6],7.94 µM (active)
same,Potency,[15],6.31 µM (active)
same,outcome,[16],inactive
CCc1cccc2c3c([nH]c12)C(CC)(CC(=O)O)OCC3 (centres undefined),Potency,[1],inactive
same,Potency,[3],inactive
same,Potency,[4],inactive
same,outcome,[5],inactive
same,Potency,[6],inactive
OCCN(CCO)c1nc(N2CCCCC2)c2nc(N(CCO)CCO)nc(N3CCCCC3)c2n1,Potency,[1],10 µM (active)
same,Potency,[12],12.6 µM (active) and 10 µM (active)
same,outcome,[12],inactive
same,Potency,[3],inactive
same,outcome,[5],inactive
same,Potency,[6],inactive
same,outcome,[9],inactive
O=C(C1CCCCC1)N1CC(=O)N2CCc3ccccc3C2C1 (centres undefined),Potency,[1],inactive
same,Potency,[13],inactive
same,Potency,[2],inactive
same,Potency,[3],inactive
same,Potency,[4],inactive
same,outcome,[5],inactive
COc1ccc2[nH]cc(CCNC(C)=O)c2c1,Potency,[1],inactive
same,Potency,[2],inactive
same,Potency,[3],inactive
same,Potency,[4],inactive
same,outcome,[5],inactive
same,Potency,[7],inactive
same,Potency,[6],inactive
same,Potency,[8],inactive
same,outcome,[10],inactive
same,outcome,[11],inactive
CCOC(=O)C(C)(C)Oc1ccc(Cl)cc1,Potency,[1],inactive
same,Potency,[2],inactive
same,Potency,[4],inactive
same,Potency,[7],inactive
same,Potency,[6],inactive
same,outcome,[9],inactive
Fc1ccc([C@@H]2CCNC[C@H]2COc2ccc3c(c2)OCO3)cc1,Potency,[1],inactive
same,Potency,[13],inactive
same,Potency,[17],12.6 µM (active)
same,Potency,[6],inactive
same,outcome,[9],inactive
NS(=O)(=O)c1cc2c(cc1Cl)NCNS2(=O)=O,Potency,[1],inactive
same,Potency,[3],inactive
same,Potency,[4],inactive
same,outcome,[5],inactive
same,Potency,[6],inactive
same,Potency,[8],inactive
same,outcome,[10],inactive
same,outcome,[11],inactive
O=C1c2c(O)ccc(O)c2C(=O)c2c(NCCNCCO)ccc(NCCNCCO)c21,Potency,[1],inactive
same,Potency,[2],2 µM (active)
same,Potency,[3],inactive
same,Potency,[17],0.0251 µM (active)
same,outcome,[5],inactive
same,Potency,[7],5.01 µM (active)
same,outcome,[16],inactive
O=C(c1ccc(F)cc1)C1CCN(CCn2c(=O)[nH]c3ccccc3c2=O)CC1,Potency,[1],inactive
same,Potency,[3],inactive
same,Potency,[4],inactive
same,outcome,[5],inactive
same,Potency,[7],inactive
same,Potency,[6],inactive
same,outcome,[9],inactive
NCCc1cnc[nH]1,Potency,[1],inactive
same,Potency,[3],inactive
same,Potency,[4],inactive
same,outcome,[5],inactive
same,Potency,[14],inactive
same,Potency,[7],inactive
same,Potency,[6],inactive
COc1ccc(C2CNC(=O)C2)cc1OC1CCCC1 (centres undefined),Potency,[1],inactive
same,Potency,[13],inactive
same,Potency,[2],inactive
same,Potency,[4],inactive
same,Potency,[14],inactive
same,Potency,[7],inactive
same,Potency,[6],inactive
same,outcome,[9],inactive
NC12CC3CC(CC(C3)C1)C2,Potency,[1],inactive
same,Potency,[3],inactive
same,Potency,[4],inactive
same,outcome,[5],inactive
C[C@](N)(Cc1ccc(O)c(O)c1)C(=O)O,Potency,[1],inactive
same,Potency,[13],inactive
same,Potency,[2],inactive
same,Potency,[4],inactive
same,Potency,[6],inactive
Cc1ccc(C(=O)Nc2ccc(S(=O)(=O)O)c3cc(S(=O)(=O)O)cc(S(=O)(=O)O)c23)cc1NC(=O)c1cccc(NC(=O)Nc2cccc(C(=O)Nc3cc(C(=O)Nc4ccc(S(=O)(=O)O)c5cc(S(=O)(=O)O)cc(S(=O)(=O)O)c45)ccc3C)c2)c1,Potency,[1],inactive
same,Potency,[3],inactive
same,outcome,[5],inactive
same,Potency,[14],1.58 µM (active)
same,Potency,[7],inactive
same,Potency,[6],inactive
